We go through five compounds from publication PMC5540273 (PLoS ONE, 2017).

Test [1] relates to GRK4. The conditions noted are these: concentration: 1 μM, replicates: in singlicate; n = 1.
Test [2] concerns GRK7. The conditions noted are these: concentration: 1 μM, replicates: in singlicate; n = 1.
For test [3], the system named is GSK3A. The conditions noted are these: concentration: 1 μM, replicates: in singlicate; n = 1.
Test [4] has as its system GSK3B. As to conditions: n = 1.
For test [5], the system named is T1, HASPIN.
T1 construct: gene GSG2
The conditions noted are these: concentration: 1 μM, replicates: in singlicate; n = 1.

Test [6] relates to HCK. As to conditions: concentration: 1 μM, replicates: in singlicate; n = 1.
Test [7] relates to HIPK1. As to conditions: concentration: 1 μM, replicates: in singlicate; n = 1.
For test [8], the system named is HIPK2. The conditions noted are these: concentration: 1 μM, replicates: in singlicate; n = 1.
For test [9], the system named is HIPK3. As to conditions: concentration: 1 μM, replicates: in singlicate; n = 1.
Test [10] concerns HIPK4. As to conditions: concentration: 1 μM, replicates: in singlicate; n = 1.
Where [11] appears, read: concentration: 1 μM, replicates: in singlicate.

Read-outs that look alike come from different tables or passages of the source.
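Further: KINOMEscan kinase panel screen.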

On to `Cn1cc(-c2ccc3c(c2)CCN3C(=O)Cc2ccccc2Cl)c2c(N)ncnc21` [GSK2608885], for which the “%Inh” value in test [1] was 0%; in test [2], 0%; in test [3], 0%; in test [4] (setting [11]), 9%; in test [5], 0%; in test [6], 99.4%. Further, the “%Inh” value in [7] turned out to be 0%; in [8], 0%; in [9] it was 14%; in test [10], 36%.

For the compound `O=C1NC(=O)C(N2CCc3ccccc32)=C1c1cccc(Cl)c1` [SB-408010], the “%Inh” value in [1] worked out at 29%; in test [2] it was 5%; in [3], 2%; in [4] (1 µM), 27%; in [5], 0%; in test [6], 25%. The “%Inh” value in test [7] stood at 27%; in test [8] it was 13%; in test [9] it was 7%; in test [10] it was 0%.

On to `CCc1ccnc(/C=C/c2n[nH]c3cc(Sc4ccccc4C(=O)NC)ccc23)c1`, for which the “%Inh” value in [1] worked out at 2%; in test [2], 0%; in test [3] it was 2%; in test [4] (setting [11]), 6%; in test [5], 11%; in test [6], 0%. Besides, the “%Inh” value is given as 3% in [7], 0% in test [8], 6% in test [9] and 15% in test [10].

For the compound `Cc1ccc(NC(=O)c2ccnc(N3CCN(C)CC3)c2)cc1-c1ccc(C(=O)NCC2CC2)cc1` [GW775604], the “%Inh” value in [1] is given as 15%; in test [2], 0%; in test [3] it was 0%; in test [4] (setting [11]), 0%; in [5], 0%; in test [6] it was 9%. The “%Inh” value in [7], in test [8], in test [9] and in test [10] was 0% in each case.

As to `Cc1c2ccc(N(C)c3ccnc(Nc4cccc(S(N)(=O)=O)c4)n3)cc2nn1Cc1ccccc1.Cl.Cl` [GW787226], the “%Inh” value in test [1] came to 21%; in test [2] it was 0%; in [3], 0%; in test [4] (setting [11]), 0%; in [5], 0%; in [6], 91.7%. The “%Inh” value stood at 23% in test [7], 0% in test [8], 0% in test [9] and 0% in test [10].
